Laboratory results published in the supplement of paper PMC3545927.
Some of the results follow. No count for the full screen is at hand.

B1: HC1227 (peptide)
chain: CAFAPPCKPLAGNASASA
B2: HC334 (peptide)
chain: CAMIAGAHWGAGNASASA
B3: FS-1294 (peptide)
chain: CAVTRRKGRCAGNASASA
B4: FS-972 (peptide)
chain: CAALLRTRRSAGNASASA
B5: HC326 (peptide)
chain: CAALVMAQLLAGNASASA
B6: FS-1532 (peptide)
chain: CAHFKRTRRSAGNASASA
B7: FS-2464 (peptide)
chain: CARTGRACECAGNASASA
B8: HC727 (peptide)
chain: CAVTRHADVIAGNASASA
B9: HC1106 (peptide)
chain: CAALVVGVVCAGNASASA
B10: FS-214 (peptide)
chain: CAALVRTRRCAGNASASA
B11: HC373 (peptide)
chain: CATALNCNDSAGNASASA
B12: HC798 (peptide)
chain: CADPNIRTGVAGNASASA
B13: HC71 (peptide)
chain: CATTPCKGSWAGNASASA
B14: HC1781 (peptide)
chain: CAMEECSQHNAGNASASA
B15: HC1916 (peptide)
chain: CATTPCSGGWAGNASASA
B16: FS-1478 (peptide)
chain: CARLCRKRRCAGNASASA
B17: HC388 (peptide)
chain: CARLASCRPLAGNASASA
B18: FS-1140 (peptide)
chain: CAMPKKTRRSAGNASASA
B19: FU10 (peptide)
chain: CARAGRSKGTAGNASASA
B20: FS-2952 (peptide)
chain: CARIKRGNTTAGNASASA
B21: FS-2882 (peptide)
chain: CARAGRACEGAGNASASA
B22: FS-2953 (peptide)
chain: CARIKRRKSLAGNASASA
B23: HC1340 (peptide)
chain: CAGITGDNTTAGNASASA
B24: FS-2875 (peptide)
chain: CAPLKRSMSLAGNASASA
B25: FS-2153 (peptide)
chain: CARKKKRQSLAGNASASA
B26: FS-486 (peptide)
chain: CARAGRSKRTAGNASASA
B27: FS-2883 (peptide)
chain: CARAGRSAPLAGNASASA
B28: FS-1990 (peptide)
chain: CARAGRSGKEAGNASASA
B29: HC1142 (peptide)
chain: CAWISSECTTAGNASASA
B30: HC606 (peptide)
chain: CALLLAVFGPAGNASASA
B31: HC103 (peptide)
chain: CAVVCCVMSYAGNASASA
B32: HC555 (peptide)
chain: CATFYGMWPLAGNASASA
B33: FS-842 (peptide)
chain: CAPRSRARKLAGNASASA
B34: FS-2990 (peptide)
chain: CARLKRLCSSAGNASASA
B35: FS-2982 (peptide)
chain: CARKSRWAKLAGNASASA
B36: FS-3156 (peptide)
chain: CARIKRSRKLAGNASASA
B37: FS-2954 (peptide)
chain: CARIKRSAPLAGNASASA
B38: FS-1898 (peptide)
chain: CARIKRQHSSAGNASASA
B39: HC2559 (peptide)
chain: CASTPCSAPLAGNASASA
B40: FS-2110 (peptide)
chain: CARVWRATSSAGNASASA
B41: HC2432 (peptide)
chain: CAEREVPCHRAGNASASA
B42: HC519 (peptide)
chain: CAEYVVLLFLAGNASASA
B43: HC547 (peptide)
chain: CACFAWYLKGAGNASASA

Molecular target: furin, P09958
Sequence (P09958 whole entry): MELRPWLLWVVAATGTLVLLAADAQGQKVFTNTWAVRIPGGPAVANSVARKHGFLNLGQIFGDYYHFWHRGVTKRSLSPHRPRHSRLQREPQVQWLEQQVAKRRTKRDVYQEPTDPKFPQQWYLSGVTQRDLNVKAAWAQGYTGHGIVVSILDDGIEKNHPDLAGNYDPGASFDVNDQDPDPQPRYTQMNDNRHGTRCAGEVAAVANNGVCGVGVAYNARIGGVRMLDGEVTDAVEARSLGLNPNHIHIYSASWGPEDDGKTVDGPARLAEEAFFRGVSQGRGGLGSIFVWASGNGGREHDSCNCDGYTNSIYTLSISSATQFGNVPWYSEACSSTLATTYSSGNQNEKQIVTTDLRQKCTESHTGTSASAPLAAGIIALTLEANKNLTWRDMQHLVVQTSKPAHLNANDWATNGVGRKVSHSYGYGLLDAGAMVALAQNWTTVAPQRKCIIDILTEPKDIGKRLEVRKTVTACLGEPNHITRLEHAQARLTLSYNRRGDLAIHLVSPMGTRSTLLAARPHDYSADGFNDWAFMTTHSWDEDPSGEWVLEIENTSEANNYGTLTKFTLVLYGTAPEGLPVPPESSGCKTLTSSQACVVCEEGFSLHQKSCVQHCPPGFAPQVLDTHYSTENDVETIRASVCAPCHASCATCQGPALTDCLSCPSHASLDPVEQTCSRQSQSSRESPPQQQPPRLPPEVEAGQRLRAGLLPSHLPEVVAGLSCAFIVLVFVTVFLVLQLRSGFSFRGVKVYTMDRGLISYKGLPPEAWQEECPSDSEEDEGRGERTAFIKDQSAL
Assay: furin cleavage Z-score vs untreated control; higher = more cleavage, active = 3.5 or more, inactive = 1 or less, 8 variable residues between constant flanks
Procedure, shortened: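 Furin cleavage was scored on 8-mer peptides joined to a cDNA oligonucleotide and bound to magnetic beads at the N-terminus. Digestion with purified furin (1:10 enzyme:substrate, 0.01 ml, 50 mM HEPES pH 7.5, CaCl2, NaCl) lasted 7.5, 15 or 30 min. Freed DNA was tagged with adapters by PCR, sequenced and counted; the cleavage Z-score is the lowess-adjusted log count versus furin-free reactions, scaled by median absolute deviation.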

Row | Sequence | furin cleavage Z-score (7.5 min) | furin cleavage Z-score (15 min) | furin cleavage Z-score (30 min)
1 | B1 | -0.328 (inactive) | -1.28 (inactive) | -1.52 (inactive)
2 | B2 | -0.899 (inactive) | -0.615 (inactive) | -0.232 (inactive)
3 | B3 | 3.46 | 5.29 (active) | 5.86 (active)
4 | B4 | 8.62 (active) | 7.98 (active) | 4.19 (active)
5 | B5 | 0.829 (inactive) | 0.666 (inactive) | -0.00652 (inactive)
6 | B6 | 10.4 (active) | 10.2 (active) | 8.6 (active)
7 | B7 | -0.465 (inactive) | 0.257 (inactive) | 0.474 (inactive)
8 | B8 | -0.38 (inactive) | 1 | -0.771 (inactive)
9 | B9 | -0.352 (inactive) | -0.584 (inactive) | -0.588 (inactive)
10 | B10 | 5.77 (active) | 6.03 (active) | 5.43 (active)
11 | B11 | -0.291 (inactive) | 1.13 | -0.956 (inactive)
12 | B12 | -0.151 (inactive) | 0.395 (inactive) | 0.163 (inactive)
13 | B13 | 1.27 | 0.748 (inactive) | 0.0767 (inactive)
14 | B14 | 1.41 | 1.49 | 0.115 (inactive)
15 | B15 | -1.1 (inactive) | -1.09 (inactive) | -1.17 (inactive)
16 | B16 | 5.9 (active) | 6.48 (active) | 7.28 (active)
17 | B17 | -0.427 (inactive) | -1.06 (inactive) | -2.04 (inactive)
18 | B18 | 9.94 (active) | 11.9 (active) | 9.14 (active)
19 | B19 | 1.67 | 1.52 | 0.0134 (inactive)
20 | B20 | 4.9 (active) | 5.56 (active) | 4.43 (active)
21 | B21 | 0.299 (inactive) | -0.431 (inactive) | 0.946 (inactive)
22 | B22 | 2.28 | 3.44 | 5 (active)

Row | Sequence | furin cleavage Z-score (7.5 min) | furin cleavage Z-score (15 min) | furin cleavage Z-score (30 min)
23 | B23 | 0.448 (inactive) | -1.88 (inactive) | -0.26 (inactive)
24 | B24 | 2.28 | 0.41 (inactive) | 0.484 (inactive)
25 | B25 | 0.376 (inactive) | 0.239 (inactive) | 0.449 (inactive)
26 | B26 | 10.8 (active) | 9.36 (active) | 7.48 (active)
27 | B27 | 2.27 | 5.01 (active) | 3.82 (active)
28 | B28 | 0.457 (inactive) | 0.0281 (inactive) | -1.58 (inactive)
29 | B29 | -0.663 (inactive) | -0.247 (inactive) | 0.84 (inactive)
30 | B30 | -1.28 (inactive) | -0.292 (inactive) | 0.343 (inactive)
31 | B31 | -1.06 (inactive) | -0.0414 (inactive) | -1.47 (inactive)
32 | B32 | -1.22 (inactive) | -0.0659 (inactive) | 1.29
33 | B33 | 0.0836 (inactive) | 1.96 | -0.483 (inactive)
34 | B34 | 0.399 (inactive) | -0.446 (inactive) | 0.202 (inactive)
35 | B35 | -0.417 (inactive) | 0.0632 (inactive) | 3.23
36 | B36 | 7.25 (active) | 9.58 (active) | 9.07 (active)
37 | B37 | 11.4 (active) | 11.4 (active) | 10.2 (active)
38 | B38 | 4.55 (active) | 5.06 (active) | 4.01 (active)
39 | B39 | -0.781 (inactive) | 0.424 (inactive) | 0.232 (inactive)
40 | B40 | 1.3 | 0.783 (inactive) | 0.938 (inactive)
41 | B41 | 0.541 (inactive) | 0.603 (inactive) | 1.7
42 | B42 | -0.402 (inactive) | 0.168 (inactive) | -0.326 (inactive)
43 | B43 | -1.21 (inactive) | -0.696 (inactive) | 0.991 (inactive)
